From PubChem BioAssay (EPA / NIEHS) come the findings set out here.

Structures are written as SMILES. Records with an inconclusive call do not appear. Activity calls are given as the source filed them. The calls were made as follows, unless noted: active = hit-call score of the fitted dose curve at least 0.9, where 1 is the maximum; inconclusive = response in the unintended direction; inactive = score below 0.9.

In assay [1] the target is Cellular tumor antigen p53 (Homo sapiens) (UniProt P04637). The assay is described as follows: TOX21_p53_BLA_p5_ratio: Tox21 HCT-116 p53 Agonism Beta-lactamase Assay, Ratio, Phase 5 (AID 2283599). The essentials: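 Beta-lactamase reporter ratio (blue 460 nm over green 530 nm, 405 nm excitation) after 2 h CCF4-AM loading, in HCT-116 cells exposed 16 h at 37 C to compounds pinned at 217-fold dilution. Increases relative to DMSO baseline scored.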

Assay [2] is described as follows: TOX21_p53_BLA_p5_viability: Viability Assessment in the Tox21 HCT-116 p53 Agonism Beta-lactamase Assay, Phase 5 (AID 2283600). Summed up: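 4000 cells/well; 5 h pre-incubation; DMSO compounds pin-transferred, 217-fold dilution; 16 h, 37C/5% CO2; CCF4-AM 2 h RT; CellTiter-Glo 30 min RT; luminescence.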
The target in assay [3] is Cellular tumor antigen p53 (Homo sapiens) (UniProt P04637). Briefly: TOX21_p53_BLA_p4_ratio: Tox21 HCT-116 p53 Agonism Beta-lactamase Assay, Ratio, Phase 4 (AID 2283601). Summed up: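 Signal is the blue/green (460nm/530nm) ratio of cleaved versus uncleaved CCF4-AM substrate, read after 2 h substrate loading. Cells were HCT116 carrying the p53-responsive beta-lactamase reporter, dosed 16 h at 37C, 5% CO2; CellTiter-Glo measured in parallel.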

Assay [4] can be described thus: Tanguay_ZF_120hpf_YSE_legacy: (Legacy) Oregon State University Tanguay Lab 120 Hour Post-fertilization zebrafish Assay for Yolk Sac Edema (AID 2283634). Summed up:
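Dechorionate (pronase, 4 hpf) → place one 6 hpf embryo per well → static compound exposure, sealed and foil-covered, 28C, to 120 hpf → record yolk sac edema as present or absent. Final DMSO 0.64%.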

A short description of assay [5]: Tanguay_ZF_120hpf_AXIS_legacy: (Legacy) Oregon State University Tanguay Lab 120 Hour Post-fertilization zebrafish Assay for Body Axis Malformation (AID 2283635). The essentials:
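Chorion is removed with pronase at 4 hpf, then single 6 hpf embryos are dosed (final DMSO 0.64%) and held statically at 28C in sealed, foil-covered plates. At 120 hpf body axis malformation is recorded as present or absent.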

A short description of assay [6]: Tanguay_ZF_120hpf_EYE_legacy: (Legacy) Oregon State University Tanguay Lab 120 Hour Post-fertilization zebrafish Assay for Eye Malformation (AID 2283636). The essentials: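 Read-out is binary presence or absence of eye malformation, scored by brightfield microscopy at 120 hpf. Single larvae were exposed from 6 hpf in embryo medium containing 0.64% DMSO, with DMSO as baseline.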

The nature of assay [7]: Tanguay_ZF_120hpf_SNOU_legacy: (Legacy) Oregon State University Tanguay Lab 120 Hour Post-fertilization zebrafish Assay for Snout Malformation (AID 2283637). Summed up:
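Snout malformation read as a yes/no call on brightfield images of 120 hpf larvae (Tropical 5D strain). Static exposure began at 6 hpf on dechorionated embryos in 0.64% DMSO, with gain of signal analysed versus DMSO controls.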

Assay [8] can be described thus: Tanguay_ZF_120hpf_JAW_legacy: (Legacy) Oregon State University Tanguay Lab 120 Hour Post-fertilization zebrafish Assay for Jaw Malformation (AID 2283638). The essentials:
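Steps: dechorionate 4 hpf embryos (pronase); plate 1/well at 6 hpf; add test chemical, 0.64% DMSO final; seal, cover, hold at 28C statically to 120 hpf; score jaw defect presence/absence microscopically. Dead embryos not scored.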

A short description of assay [9]: Tanguay_ZF_120hpf_OTIC_legacy: (Legacy) Oregon State University Tanguay Lab 120 Hour Post-fertilization zebrafish Assay for Otic Vesicle Malformation (AID 2283639). Summed up:
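Tropical 5D wild-type zebrafish embryos statically exposed in 0.64% DMSO at 28C until 120 hpf; 5uM trimethyltin chloride as positive control. Otic vesicle malformation scored present/absent by brightfield; dead embryos not scored; gain fitted versus DMSO.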

Assay [10] in a line: Tanguay_ZF_120hpf_PE_legacy: (Legacy) Oregon State University Tanguay Lab 120 Hour Post-fertilization zebrafish Assay for Pericardial Edema (AID 2283640). The essentials:
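Embryos from wild-type 5D adults were staged, then dosed in 0.64% DMSO. They were kept sealed in the dark at 28C until 120 hpf. Pericardial edema was then recorded as present or absent.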

Assay [11] can be described thus: Tanguay_ZF_120hpf_SOMI_legacy: (Legacy) Oregon State University Tanguay Lab 120 Hour Post-fertilization zebrafish Assay for Somite Malformation (AID 2283647). The essentials: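 Read-out: presence or absence of somite malformation in 120 hpf larvae, gain-of-signal relative to DMSO baseline. Embryos lacked chorion (pronase, 4 hpf) and were exposed statically from 6 hpf at 28C; dead larvae not scored.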

Assay [12] is described as follows: Tanguay_ZF_120hpf_PFIN_legacy: (Legacy) Oregon State University Tanguay Lab 120 Hour Post-fertilization zebrafish Assay for Pectoral Fin Malformation (AID 2283648).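 Also: each larva judged yes or no for fin defect by brightfield with dead larvae skipped.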 The essentials:
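5D WT zebrafish; pronase dechorionation 4 hpf; 1 embryo/well at 6 hpf; static exposure to 120 hpf, 28C, sealed, foil-covered; final DMSO 0.64% v/v; 5 uM trimethyltin chloride positive control; fin defect scored yes/no.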

Assay [13] in a line: Tanguay_ZF_120hpf_PIG_legacy: (Legacy) Oregon State University Tanguay Lab 120 Hour Post-fertilization zebrafish Assay for Pigmentation Malformation (AID 2283650). Summed up: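 Pronase dechorionation at 4 hpf; embryos plated at 6 hpf, one per well; static exposure, sealed and foil-covered, 28C, to 120 hpf; pigmentation read by brightfield, binary; DMSO 0.64% baseline, 5uM trimethyltin chloride positive control.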

The nature of assay [14]: Tanguay_ZF_120hpf_CIRC_legacy: (Legacy) Oregon State University Tanguay Lab 120 Hour Post-fertilization zebrafish Assay for Circulatory Malformation (AID 2283651). The essentials: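 Dechorionated wild-type 5D zebrafish embryos, one per well, statically exposed from 6 to 120 hpf at 28C with 0.64% DMSO; circulatory malformation scored present/absent by brightfield microscopy at 120 hpf, dead embryos excluded.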

A short description of assay [15]: Tanguay_ZF_120hpf_MORT_legacy: (Legacy) Oregon State University Tanguay Lab 120 Hour Post-fertilization zebrafish Assay for Mortality (AID 2283633). The essentials:
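5D WT zebrafish, chorion removed 4 hpf; 1 embryo/well from 6 hpf; static exposure to 120 hpf, 28C, dark, sealed. Final DMSO 0.64%. Readout: binary mortality, brightfield, 24 + 120 hpf; DMSO as negative control.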

A short description of assay [16]: Tanguay_ZF_120hpf_BRAI_legacy: (Legacy) Oregon State University Tanguay Lab 120 Hour Post-fertilization zebrafish Assay for Brain Malformation (AID 2283641). The essentials: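 Wild-type 5D larvae, static waterborne exposure to 120 hpf, 28C, 0.64% v/v DMSO. Brightfield scoring of brain defects, binary; dead embryos excluded. Positive ctrl 5uM trimethyltin chloride.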

Assay [17] can be described thus: Tanguay_ZF_120hpf_CFIN_legacy: (Legacy) Oregon State University Tanguay Lab 120 Hour Post-fertilization zebrafish Assay for Caudal Fin Malformation (AID 2283649). The essentials:
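Binary presence or absence of caudal fin malformation at 120 hpf, read by brightfield microscopy, with DMSO as baseline. Larvae came from 5D wild-type embryos exposed statically from 6 hpf at 28C after pronase dechorionation.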

Read-out in assay [18]: kallikrein-3 (KLK3), KLK3 (gene 354)
The assay is described as follows: LTEA_HepaRG_KLK3: Life Technologies and Expression Analysis (LTEA) Assay for kallikrein-3 (KLK3) using HepaRG (AID 2283652; active = hit-call score of the fitted dose curve at least 0.9, where 1 is the maximum; inactive = score below 0.9). The conditions noted are these: mRNA level, 48 h; actives raise or lower the signal. The essentials:
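Differentiated human HepaRG cells in serum-free induction medium exposed 48 h in duplicate, eight-point half-log series from 100 uM in 0.5% DMSO. KLK3 mRNA by qRT-PCR, normalised to ACTB, GAPDH, POLR2A; bidirectional fit versus DMSO.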

Read-out in assay [19]: solute carrier (SLC22A6), SLC22A6 (gene 9356)
Briefly: LTEA_HepaRG_SLC22A6: Life Technologies and Expression Analysis (LTEA) Assay for solute carrier (SLC22A6) using HepaRG (AID 2283653; active = hit-call score of the fitted dose curve at least 0.9, where 1 is the maximum; inactive = score below 0.9). The conditions noted are these: mRNA level, 48 h; actives raise or lower the signal. Summed up:
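Read-out is SLC22A6 transcript level by qRT-PCR, normalised to three housekeeping genes and fitted for gain or loss relative to 0.5% DMSO vehicle. Human HepaRG cells received chemicals at up to 100 uM for 48 h.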

Assay [20] in a line: TOX21_p53_BLA_p4_viability: Viability Assessment in the Tox21 HCT-116 p53 Agonism Beta-lactamase Assay, Phase 4 (AID 2283597).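 Also: hits lower the luminescence signal meaning cytotoxicity.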 The essentials:
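Cells plated, 5 h pre-incubation; DMSO compounds pinned (217-fold dilution); 16 h, 37C/5% CO2; CCF4-AM 2 h RT; CellTiter-Glo 30 min RT; luminescence read.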

Chain of Cellular tumor antigen p53 (Homo sapiens) (P04637 whole entry, looked up): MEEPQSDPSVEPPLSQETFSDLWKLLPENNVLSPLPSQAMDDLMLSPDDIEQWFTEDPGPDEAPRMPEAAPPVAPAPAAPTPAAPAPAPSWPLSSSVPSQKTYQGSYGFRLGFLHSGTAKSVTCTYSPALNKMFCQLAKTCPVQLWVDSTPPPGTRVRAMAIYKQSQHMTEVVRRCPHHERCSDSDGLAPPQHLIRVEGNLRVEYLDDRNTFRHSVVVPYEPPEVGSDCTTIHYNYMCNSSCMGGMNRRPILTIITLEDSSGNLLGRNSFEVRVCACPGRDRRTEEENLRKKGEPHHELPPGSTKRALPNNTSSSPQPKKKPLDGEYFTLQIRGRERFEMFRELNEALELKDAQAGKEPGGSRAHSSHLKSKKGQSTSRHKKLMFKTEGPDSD

`C=CCc1ccc(OC)c(OC)c1`: the result in assay [1], in assay [2], in assay [3], in [4], in [5] and in [6] was inactive. Also, the molecule was classed as inactive in [7], in [8], in assay [9], in assay [10], in [11] and in assay [12]. The molecule was called inactive in [13] and in [14].

Turning to `O=C(O)CN(CC(=O)O)CC(=O)O`, the result in [1], in assay [2], in [3], in assay [15], in assay [4] and in [5] was inactive. For the same molecule, the molecule was called inactive in [6], in [7], in assay [8], in [10], in assay [11] and in assay [12]. The result in assay [13] and in assay [14] was inactive.

Consider `C=CCCCCCCCCCCCC`, for which the result in assay [1], in assay [3], in assay [15], in assay [4], in [5] and in assay [6] was inactive. For the same molecule, the molecule was called inactive in assay [9], in assay [10], in assay [16], in [11], in assay [12] and in assay [14].

Consider `CC(=O)O[C@]1(C(C)=O)CC[C@H]2[C@@H]3C=C(Cl)C4=CC(=O)[C@@H]5C[C@@H]5[C@]4(C)[C@H]3CC[C@@]21C`, for which the call in assay [15], in assay [4], in assay [5], in assay [6], in [7] and in assay [8] was inactive. For the same molecule, the call in assay [9], in [10], in [11], in assay [17], in assay [13] and in assay [14] was inactive.

In the case of `CCCCCCC(CCCCCCCCCCC(=O)OCC(COC(C)=O)OC(C)=O)OC(C)=O` (stereo not drawn), the result in assay [1], in assay [2], in [3], in assay [15], in assay [4] and in assay [5] was inactive. For the same molecule, the molecule was classed as inactive in assay [6], in assay [7], in assay [9], in assay [10], in assay [11] and in [12]. For the same molecule, the outcome in assay [17], in assay [13], in assay [18] and in [19] was inactive.

For the molecule `CN(C)CCCN(C)CCCN(C)C`, the result in assay [2], in assay [3], in assay [15], in assay [4], in [5] and in [6] was inactive. Also, the outcome in assay [7], in assay [9], in assay [10], in assay [11], in assay [12] and in [17] was inactive. Besides, the outcome in assay [13] and in [14] was inactive.

On to `COc1ccc(C(=O)Nc2nc3ccccc3c(NCc3ccccc3)c2C#N)cc1`, for which the molecule was classed as inactive in assay [20], in assay [15], in assay [4], in assay [5], in [7] and in assay [16]. For the same molecule, the outcome in assay [13] and in assay [14] was inactive. Besides, the concentration at half-maximal activity (AC50) (commonly the midpoint of the concentration-response curve, whichever way the signal moves) in assay [1] is 63.1 µM (active); in [3], 72.8 µM (active).

Consider `CCCCCCCC(=O)OC`, for which the outcome in [20], in assay [2], in [3], in assay [15], in assay [4] and in assay [5] was inactive. In addition, the molecule was classed as inactive in [6], in assay [7], in [9], in assay [10], in assay [16] and in assay [11]. Besides, the molecule was classed as inactive in assay [12], in assay [17], in assay [13] and in [14].

Consider `CCCCCCCCCC[N+](C)(C)[O-]`, for which the result in assay [2], in [3], in assay [15], in [4], in assay [6] and in assay [7] was inactive. Moreover, the outcome in assay [8], in assay [9], in assay [10], in assay [11], in assay [12] and in assay [17] was inactive. Also, the molecule was classed as inactive in [13], in [14] and in assay [19].
